Rows were chosen to be rich in hits. Some 15% of all compounds tested hit in one or more screens of this group.
TDP1 cell CPT: DT40-hTDP1 cell growth loss with CPT; Potency, µM (titrated, usually from 46.2 µM), usual class: inhibitors; AID 686979; 12% of 420,000 active; chicken DT40 Tdp1-/-;hTDP1 cells + 20 nM CPT, ATP luminescence, 48 h; note: nearly all actives have a fitted effect of over 55% in size
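Chicken DT40 Tdp1-/- cells stably complemented with human TDP1 were seeded at 400 cells/well in medium containing 20 nM camptothecin, exposed to pin-transferred compounds, and grown at 37 °C for at least 48 hr. Viability was read as ATP luminescence.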
TDP1 cell noCPT: qHTS for Inhibitors of human tyrosyl-DNA phosphodiesterase 1 (TDP1): qHTS in cells in absence of CPT. 15% of 420,000 active. AID 686978, 2013. Potency, µM (titrated, usually from 46.2 µM), actives largely listed as inhibitors. DT40 Tdp1-/- hTDP1 cells, no CPT, ATP luminescence, 48 h; note: nearly all actives have a fitted effect of over 55% in size
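Readout: luminescence from CellTiter-Glo after 30 min in the dark at RT. Cells: DT40 Tdp1-/- with stable hTDP1, 400/well. Exposure: compounds alone, ≥48 hr, 37 °C.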
ELG1 DNA repair: blocks ELG1-dependent DNA repair in HEK293T cells | HEK293T ELG1-luciferase reporter, luminescence, 16 h; DNA damage induced by 5-fluorouridine | Potency, µM (top dose mostly 46.1 µM), hits mostly inhibitors | 2.3% of 330,000 active | AID 504467; note: nearly all actives have a fitted effect of over 55% in size
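HEK293T cells expressing luciferase-tagged ELG1 (2,000/well) received 5-Fluorouridine plus compound or DMSO for 16 hr at 37 °C. Luciferase was read by ONE-Glo luminescence after 30 min at room temperature.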
ALOX12 inh: blocks human arachidonate 12S-lipoxygenase | 1.1% of 580,000 active | P18054 | Potency, µM (series often up to 108 µM), actives largely listed as inhibitors | purified 12hLO, xylenol orange hydroperoxide absorbance
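Purified human 12hLO (150 nM final) in 25 mM Hepes, 0.01% Triton X-100, pH 7.0 was preincubated 15 min at room temperature with compound. Then 40 uM arachidonic acid was added, 30 min. Hydroperoxide was read by Fe-XO absorbance ratio 573/405 nm.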
RORg inh: ROR gamma (mouse) transcription inhibition. 5.4% of 310,000 active. P51450. Drosophila S2 Gal4-RORgamma UAS-luciferase reporter, 20 h. Potency, µM (highest dose often 53.6 µM), actives largely listed as inhibitors; note: nearly all actives have a fitted effect of over 60% in size
Target sequence (P51450 whole entry, looked up, the tested form may be a part): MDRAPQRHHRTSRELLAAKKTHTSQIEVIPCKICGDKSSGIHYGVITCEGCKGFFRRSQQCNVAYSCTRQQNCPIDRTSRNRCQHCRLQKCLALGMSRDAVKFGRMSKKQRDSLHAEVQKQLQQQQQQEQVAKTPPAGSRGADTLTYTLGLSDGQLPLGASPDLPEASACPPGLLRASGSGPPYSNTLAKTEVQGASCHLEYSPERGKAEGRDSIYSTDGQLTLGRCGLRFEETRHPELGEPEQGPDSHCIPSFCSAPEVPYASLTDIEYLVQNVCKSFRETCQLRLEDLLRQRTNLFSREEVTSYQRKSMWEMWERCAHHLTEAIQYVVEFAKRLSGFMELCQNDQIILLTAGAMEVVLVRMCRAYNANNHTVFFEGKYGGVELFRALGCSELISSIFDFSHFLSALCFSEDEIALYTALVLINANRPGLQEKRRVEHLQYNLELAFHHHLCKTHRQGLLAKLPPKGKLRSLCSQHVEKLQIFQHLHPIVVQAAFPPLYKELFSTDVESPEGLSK
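Drosophila Schneider cells stably carrying a metallothionein-driven Gal4 DBD–ROR gamma fusion and a UAS-Photinus luciferase reporter were exposed to compound for 1 hr, then induced with copper sulfate (700 uM final) for 20 hr at ambient temperature before luminescence reading.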
VP16 counter: Gal4-VP16 reporter inhibition counter-screen; Potency, µM (titrated, usually from 53.6 µM), usual class: inhibitors; 3.5% of 310,000 active; Drosophila S2 Gal4-VP16 UAS-luciferase, luminescence, 20 h; AID 2546;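 note: Gal4-VP16 expression switched on by copper sulfate through the metallothionein promoter; nearly all actives have a fitted effect of over 50% in size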
Each line names hits and unclear results; the compound was inactive in the other large screens. Calls come from the whole dose curve; as a rule, active = well fitted curve in the direction sought with a large enough effect; inconclusive = small, poorly fitted or top-dose-only effect, or another doubt; inactive = no such curve, though single readings can be large; an effect the other way counts as inactive or inconclusive.

CN(C)CCCNC(=O)/C(=C/c1ccc(-c2ccc([N+](=O)[O-])cc2)o1)NC(=O)c1ccccc1	TDP1 cell CPT inconclusive, ELG1 DNA repair inconclusive, ALOX12 inh inconclusive
COc1ccccc1C(=O)NC1CCN(c2cc(-c3ccccc3)[nH]n2)C1 (configuration not stated)	none (no result: TDP1 cell CPT, TDP1 cell noCPT, ELG1 DNA repair, RORg inh, VP16 counter)
CC(C)N1C[C@H](O)C[C@H]1c1nnc2n1CCN(C(=O)CC1CCCCC1)C2	none (no result: TDP1 cell CPT, TDP1 cell noCPT, ELG1 DNA repair, RORg inh, VP16 counter)
CC(=O)[C@H]1CC[C@H]2[C@@H]3CCC4=CC(=O)CC[C@]4(C)[C@H]3[C@H](O)C[C@]12C	TDP1 cell CPT inconclusive, TDP1 cell noCPT 16µM, ELG1 DNA repair inconclusive
C=CCn1c(N2CCCC(C)C2)nc2c1c(=O)n(C)c(=O)n2C (configuration not stated)	none (no result: TDP1 cell CPT, TDP1 cell noCPT, ELG1 DNA repair, RORg inh, VP16 counter)
Cc1ccc2ccccc2c1C(O)c1ncc(-c2ccc(Cl)cc2)[nH]1 (configuration not stated)	TDP1 cell CPT inconclusive, TDP1 cell noCPT 8.2µM, ALOX12 inh inconclusive (no result: ELG1 DNA repair, RORg inh, VP16 counter)
Cc1ccc(CNc2ccc3nnc(C(C)C)n3n2)o1	none (no result: TDP1 cell CPT, TDP1 cell noCPT, ELG1 DNA repair, RORg inh, VP16 counter)
CCc1cc(OCCN(C)C)ccc1Cl	ALOX12 inh inconclusive
O=C(NCCN1CCOCC1)C1CN(S(=O)(=O)c2ccccc2)CC12CCCCC2 (configuration not stated)	none (no result: TDP1 cell CPT, TDP1 cell noCPT, ELG1 DNA repair, RORg inh, VP16 counter)
COc1ccc(S(=O)(=O)Nc2ccc3c(c2)n(C)c(=O)n3C)cc1OC	TDP1 cell noCPT inconclusive, ELG1 DNA repair inconclusive
N#Cc1ccc(NC(=O)COC(=O)C2Cc3ccccc3CN2C(=O)c2ccccc2)cc1 (configuration not stated)	TDP1 cell CPT 9.2µM, TDP1 cell noCPT 16.4µM, ELG1 DNA repair 10.3µM
Cc1noc(C)c1CCC(=O)N1CC[C@@H](NC(=O)c2cnccn2)[C@H](O)C1	none (no result: TDP1 cell CPT, TDP1 cell noCPT, ELG1 DNA repair, RORg inh, VP16 counter)
O=C(Nc1ccccc1Cl)N1CCN(Cc2ccc3c(c2)OCO3)CC1	none
Cc1cc2ccccn2c1C(=O)c1ccc(NN)c([N+](=O)[O-])c1	TDP1 cell CPT 16µM, TDP1 cell noCPT inconclusive, ALOX12 inh inconclusive, VP16 counter inconclusive
Cc1ncc([N+](=O)[O-])n1CCOC(=O)c1cc(Cl)cc(Cl)c1N	TDP1 cell noCPT inconclusive, ALOX12 inh 31.6µM
Cc1ccc(CN2CCOC[C@H]2c2ncc(C(C)(C)C)[nH]2)cc1	none (no result: TDP1 cell CPT, TDP1 cell noCPT, ELG1 DNA repair, RORg inh, VP16 counter)
Cn1nnnc1SCCCNCc1cccc(OCc2ccccc2Cl)c1	TDP1 cell CPT 18µM, TDP1 cell noCPT 16µM (no result: ELG1 DNA repair, RORg inh, VP16 counter)
CCCOC(=O)CNC(=O)c1cc(OC)cc(OC)c1	none (no result: TDP1 cell CPT, TDP1 cell noCPT, ELG1 DNA repair, RORg inh, VP16 counter)
Cc1cc(OCCCn2ccnc2)ccc1C(C)C	TDP1 cell CPT inconclusive, TDP1 cell noCPT 21µM, VP16 counter inconclusive
COc1ccc2cc(C(=O)C3CCCN(C(=O)CSc4nnc(C)o4)C3)ccc2c1 (configuration not stated)	TDP1 cell CPT 18µM, TDP1 cell noCPT 21µM, ELG1 DNA repair inconclusive
Cc1nn2c(c1-c1cccc3cn[nH]c13)N(C(=O)COc1ccccc1C(N)=O)CCC2	none (no result: TDP1 cell CPT, TDP1 cell noCPT, ELG1 DNA repair, RORg inh, VP16 counter)
O=C(c1cc(-c2ccccn2)nc2c(Cl)cccc12)N1CCN(S(=O)(=O)c2ccccc2)CC1	TDP1 cell CPT inconclusive, TDP1 cell noCPT 21µM, ELG1 DNA repair 18µM, RORg inh inconclusive
O=C(CCN1C(=O)C2C3C=CC(C3)C2C1=O)Nc1ccccn1 (configuration not stated)	none (no result: ELG1 DNA repair)
COCCN1C(=O)c2ccccc2C(C(=O)NCCCc2ccccc2)C12CCCC2 (configuration not stated)	none (no result: TDP1 cell CPT, TDP1 cell noCPT, ELG1 DNA repair, RORg inh, VP16 counter)
Cc1cc(N2C(=O)C(O)=C(C(=O)c3cc4ccccc4o3)C2c2ccc(Cl)cc2)no1 (configuration not stated)	ALOX12 inh 40µM, RORg inh inconclusive, VP16 counter inconclusive
FC(F)(F)c1cccc(CN2CCC(c3cc(-c4cccs4)n[nH]3)CC2)c1	TDP1 cell CPT 8.2µM, TDP1 cell noCPT 21µM, ELG1 DNA repair inconclusive, ALOX12 inh inconclusive

High-throughput results deposited in PubChem by National Center for Advancing Translational Sciences (NCATS).
